According to PubChem BioAssay AID540253 (National Center for Advancing Translational Sciences (NCATS), 2011):
Out of some 340,000 compounds screened, about 240 (0.071%) were called active. This is one part of a sample in which actives are shown more often than they occur. A number with no mark means an inactive call. The call rests on the fitted dose curve.

biological target: Snurportin-1 (Homo sapiens) + GTP-binding nuclear protein Ran (Homo sapiens) + Importin subunit beta-1 (Homo sapiens) (UniProt O95149+P62826+Q14974); experiment: qHTS Assay for Inhibitors of RanGTP induced Rango (Ran-regulated importin-beta cargo) - Importin beta complex dissociation; conditions: Biochemical FRET Rango-importin beta; series mostly up to 46.1 µM; activity change, negative = inhibition: at the top concentration; further: nearly all actives have a fitted effect of over 45% in size; on activity change, negative = inhibition: % of control where 0% means no effect
Text: NIH Molecular Libraries Probe Production Centers Network [MLPCN] NIH Chemical Genomics Center [NCGC] MLPCN Grant: R03 MH090808-01A1 Assay Submitter (PI): Petr Kalab NCGC Assay Overview: The small GTPase Ran regulates transport of macromolecules between the nucleus and the cytoplasm (nuclear transport) and has important functions in mitotic spindle assembly, nuclear envelope (NE) formation and nuclear pore complex (NPC) assembly. RanGTP gradient is thought to promote spindle assembly by providing a spatial clue to microtubule nucleation and Aurora A activation. Because the localized release and binding of importin alpha cargos relays this spatial clue to SAFs, inhibitors of the Rango - importin beta complex can then be used in further understanding their role in cell cycle specifically in mitosis progression. […] Activation of Aurora A has been linked to different types of cancer and a number of Aurora kinase inhibitors are being developed as potential canter therapeutics; therefore, identified inhibitors of this complex could be developed into potential anti-mitotic probes for cancer treatment. Purified recombinant proteins Rango - importin beta and RanGTP-RCC1 stock premixes were provided by the assay submitter. The assay used a fluorescence resonance energy transfer (FRET) Rango biosensor that contains the IBB of human snurportin 1 flanked by yellow fluorescent protein (EYFP) at the amino terminus and cerulean CFP10 at the carboxy terminus. […] RanGTP binding to the complex (in the presence of RCC1) releases the Rango from the complex. The flexibility of the IBB in the freed Rango allows the donor - acceptor fluorophores to interact, resulting in a high FRET signal. Inhibitors will therefore be identified based on the ability to interfere with the FRET signal increase. DMSO treated and no RanGTP-RCC1 (buffer only) wells were used as negative and positive controls respectively. FRET readings were obtained at two time points. FRET reading prior to importin beta addition (pre-read) were used flag potential compound interference; FRET reading after importin beta addition (post-read) were used to identify inhibitors.
NCGC Assay Protocol Summary: Two and a half uL/well of Rango- importin beta premix solution (0.1 uM Rango, 0.25 uM importin beta, 1x PBS, 1mM DTT, 0.02% Tween-20, 0.1% BSA final concentrations) was dispensed into 1536-well assay plates (Greiner, solid black medium-binding plates) with Aurora Discovery BioRAPTR Flying Reagent Dispenser (FRD; Beckton-Dickenson). Compound solution (23 nL) was transferred to the assay plate using Kalypsys pin tool equipped with a 1536-pin tool and incubated at room temperature for 5 min followed by a FRET pre-read using the PerkinElmer Envision plate reader. Two and a half uL/well of RanGTP-RCC1 premix solution (0.6 uM Ran, 2mM GTP, 0.2 uM RCC1, 1x PBS, 1mM DTT, 0.02% Tween-20, 0.1% BSA final concentrations) were then added and incubated at room temperature giving a final reaction volume of 5uL. After 45min FRET post-read was obtained via the Envision plate reader using the same optics and settings as the pre-read (CFP/YFP optimized dual optical module D450/D505; excitation mirror CFP 430/24 nm; and emission filters CFP 486/10 nm and YFP 530/10 nm).
Potency means the concentration at half of the fitted maximal effect.

SMILES	activity change, negative = inhibition [%]	Potency
CN(C(=O)c1cccc(NC(=O)Cc2ccc(NC(=O)C3CCCN(C(=O)C4CC4)C3)cc2)c1)C1CC1 (centres undefined)	-9.52	
CC(=O)c1cccc(-c2ccc(CN3C(CC(C)C)C(=O)N(Cc4cn(CC5CCCCC5)nn4)CCS3(=O)=O)cc2)c1 (centres undefined)	5.63	
Nc1ccc2c(c1)C(=Cc1cccnc1)c1ccccc1-2	-0.303	
COc1cc2c(cc1OC)C(/C=C/c1ccco1)=NCC2		8.2 µM [inconclusive] (active)
O=C(CCCCCN1C(=O)c2cccc3cccc(c23)C1=O)NCc1ccco1	4.95	
CCCCN(C(=O)CSCc1ccc(C)cc1)c1c(N)n(Cc2ccccc2)c(=O)[nH]c1=O	-5.98	
Cc1nc2ccc(N)nc2nc1C	-10.7	
O=C1C(=O)N(c2ccccc2)C(c2ccccc2)C1c1ccccc1 (centres undefined)	-1.36	
O=C1CC(C(=O)O)NC(=S)N1 (centres undefined)	-1.44	
CC(NC(=O)c1ccccc1)C(=O)OCC(=O)Nc1cccc(S(=O)(=O)N2CCCC2)c1 (centres undefined)	4.12	
COc1ccc2c(c1)C(=O)CC(c1ccccc1)O2 (centres undefined)	-4	
CC1CCCN(C(=O)Cn2c(=O)oc3cc(S(=O)(=O)N4CCCCC4C)ccc32)C1 (centres undefined)	-5.13	
Cc1nc2ccccc2nc(=O)c1NNc1ccc([N+](=O)[O-])cc1		14.6 µM [inconclusive] (active)
CC1C(C)N(C(=O)CCl)c2ccccc2N1C(=O)CCl (centres undefined)	-12.9	
O=[N+]([O-])c1cccc(C=NN=Cc2ccccc2O)c1	12.1	
CN(C(=O)c1cccc(NC(=O)Cc2ccc(NC(=O)C3CCCN(C(=O)C4CCCC4)C3)cc2)c1)C1CCC1 (centres undefined)	4.82	
COc1cc2c(cc1OC)C1C(=O)c3cc(OS(C)(=O)=O)c(OC)cc3C1N(C)C2=O (centres undefined)	15.9	
CC1CN(Cc2ccco2)C(=S)N(c2ccccc2)C1=O (centres undefined)	0.667	
CC(=NNC(=S)N1CCCCCC1)c1ccccn1	-12.1	
CC(C)CN1CC(C)C(=O)N(c2ccccc2)C1=S (centres undefined)	0.708	
Cc1ccc(OCCNC(=O)c2cccc(S(=O)(=O)N3CCN(Cc4ccccc4)CC3)c2)cc1	1.12	
O=C(c1cccc(S(=O)(=O)N2CCCCCC2)c1)N1CCN(Cc2ccccc2)CC1	0.329	
O=C(CC(=O)c1cccnc1)c1ccccc1	-9.8	
CN(C)CCNC(=O)c1ccc(Cl)c2cc3ccccc3nc12	-25.3	
CC(=O)OCC(=O)C1(O)CCC2C3CC(C)C4=CC(=O)CCC4(C)C3C(O)CC21C (centres undefined)	-18.3	

SMILES	activity change, negative = inhibition [%]	Potency
COC1=NC2=NCCN2C(OC)=N1	0.279	
Cc1cc(OCCCC(=O)Nc2cc(S(=O)(=O)N3CCOCC3)ccc2N2CCOCC2)ccc1Cl	0.551	
CCOC(=O)N(Cc1ccccc1)C1CC1	-14.1	
CCCC(O)(c1ccccc1)C(c1ccccc1)c1ccccn1 (centres undefined)	4.52	
Nc1ncnc2c1cnn2C1CC(O)C(CO)O1 (centres undefined)	0.102	
NC(=S)NN=C1CCCC(C(F)(F)F)C1 (centres undefined)	-1.47	
CSCCC(NS(=O)(=O)c1ccc(C)cc1)C(=O)N(C)CC(=O)Nc1ccccc1Br (centres undefined)	-5.32	
COc1ccc(N)c(C)c1	-6.1	
CC(C)c1cc(N=O)cc(C(C)C)c1O	16.3	
COC[C@@H]1NS(=O)(=O)c2ccc(Br)cc2O[C@H]1c1ccccc1	6.09	
CC(C)(C)C(=O)Nc1cccc(-c2ccc[nH]2)n1	-8.04	
CCCN(CCC)S(=O)(=O)c1cc2c(cc1Br)CCN2C(=O)CC	-8.15	
O=C1CC[C@@H]2CC3(C[C@@H]4CCN1[C@H]24)Nc1cc([N+](=O)[O-])ccc1NC3=NC1CCCCC1 (some centres undefined)	-11.5	
Nc1ccc2c(c1)C(O)c1ccc(Cl)cc1-2 (centres undefined)	12	
Cc1onc(-c2c(F)cccc2Cl)c1C(=O)Nc1cccc(S(=O)(=O)N2CCCCC2)c1	4.01	
Cc1ccc(/C=C/C(=O)Nc2ccc([N+](=O)[O-])c(NC(=O)/C=C/c3ccc(C)o3)c2)o1	4.02	
CN1CCC(N(C)C(=O)c2ccc(Cl)c(S(=O)(=O)Nc3ccc(Cl)cc3)c2)CC1	8.88	
CN(CCc1ccccc1)C(=O)c1cccc(NC(=O)Cc2cccc(NC(=O)C3CCCN(C(=O)C4CCC4)C3)c2)c1 (centres undefined)	-5.32	
COc1cccc2c1C(=O)c1c(O)c3c(c(O)c1C2=O)CC(O)(C(C)=NNC(=O)c1ccc(Cl)c(Cl)c1)CC3OC1CC(N)C(O)C(C)O1 (centres undefined)	8.77	
Cc1ccc(-c2csc(C(C#N)=C(O)CN3CCN(C(=O)c4ccco4)CC3)n2)cc1	2.16	
CCC(=O)N1CCc2cc(Br)c(S(=O)(=O)NCCN3CCCCC3CC)cc21 (centres undefined)	-5.08	
CC(C)=CCc1ccc(O)c(=O)cc1C(C)C	-24.9	
CSCCC(NC(=O)COc1ccccc1)C(=O)N1CCN(c2cccc(C(F)(F)F)c2)CC1 (centres undefined)	6.27	
O=C1/C(=C\c2ccc([N+](=O)[O-])cc2)CS(=O)(=O)C/C1=C/c1ccc([N+](=O)[O-])cc1	-1.03	
